Hits are enriched below; roughly 27% of the tested compounds scored in any of these assays.
CYP2C19 inh: blockers of cytochrome P450 2C19 activity – biochemical, luminescence, ADME assay, primary screen; P33261; CYP2C19 Supersomes, luciferin-H EGE luminescence, 30 min; inhibition, % at 5 µM; actives 21% (n = 96,000); AID 778, 2007;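 active = CYP2C19 inhibition above a set limit at 5 µM in the primary screen, cut at about 50% in these data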;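 also: plate controls were negative control wells for no effect and 2.5 mM tranylcypromine positive control for full effect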
CYP2C19 activ: human CYP2C19 activators, primary screen, biochemical, luminescence; Cytochrome P450 2C19 (Homo sapiens), P33261; recombinant CYP2C19, luciferin-H EGE luminescence; stronger effect = higher value; 0 = fully inhibited enzyme, 1 = untreated enzyme; activation factor at 5 µM; 96,000 tested, under 10 active;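 active = activation factor of at least 2 at 5 µM in the primary screen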;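 also: 0 = wells with 2.5 mM tranylcypromine and 1 = vehicle-only wells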
CYP2C9 inhib: blockers of cytochrome P450 2C9 activity – biochemical, luminescence, ADME assay, primary screen. P11712. inhibition, % at 5 µM. actives 20% (n = 96,000). CYP2C9 Supersomes, luciferin-H conversion;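 active = blocking of liver enzyme CYP2C9 beyond about 50% at 5 µM, limit read from the data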
Target sequence (P11712 whole entry, looked up): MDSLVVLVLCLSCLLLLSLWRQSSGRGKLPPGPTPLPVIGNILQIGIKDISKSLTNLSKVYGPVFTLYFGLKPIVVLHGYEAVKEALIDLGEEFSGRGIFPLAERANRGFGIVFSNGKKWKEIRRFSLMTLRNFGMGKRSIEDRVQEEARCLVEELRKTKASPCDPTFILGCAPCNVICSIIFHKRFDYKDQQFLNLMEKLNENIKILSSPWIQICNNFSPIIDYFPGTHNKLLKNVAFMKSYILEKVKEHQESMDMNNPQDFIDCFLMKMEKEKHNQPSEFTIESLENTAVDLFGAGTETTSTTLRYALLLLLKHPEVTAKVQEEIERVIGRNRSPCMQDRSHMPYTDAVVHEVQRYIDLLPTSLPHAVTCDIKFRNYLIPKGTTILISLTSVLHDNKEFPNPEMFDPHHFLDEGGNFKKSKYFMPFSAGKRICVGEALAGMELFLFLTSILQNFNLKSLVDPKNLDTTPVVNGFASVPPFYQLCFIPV
sEH act: soluble epoxide hydrolase activators, primary screen, biochemical, human sEH; Bifunctional epoxide hydrolase 2 (Homo sapiens), P34913; purified human sEH enzymatic activity, activator screen; activation, % at 2 µM; actives 0.04% (n = 91,000); AID 717, 2007; in the data active = activation above about 37%
sEH inhibitor: soluble epoxide hydrolase inhibitors, primary screen, biochemical, human sEH | Bifunctional epoxide hydrolase 2 (Homo sapiens), P34913 | recombinant human sEH enzymatic activity assay | inhibition, % at 2 µM | actives 0.34% (n = 91,000) | AID 707, 2007; in the data active = inhibition above about 80%
CYP2C9 act: human CYP2C9 activators, primary screen, biochemical, luminescence; recombinant CYP2C9, luciferin-H conversion; stronger effect = higher value; factor 1 = untreated enzyme, 0 = blocked; activation factor at 5 µM; actives 1.4% (n = 96,000); AID 1024, 2008;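 active = activation factor of 2 or more for CYP2C9 at a 5 µM dose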;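 also: 0 = sulfaphenazole-blocked wells and 1 = vehicle-only wells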
* = called active by the depositor; . = no result shown.

SMILES	CYP2C19 inh	CYP2C19 activ	CYP2C9 inhib	sEH act	sEH inhibitor	CYP2C9 act
O=C(c1ccc2c(c1)OCO2)N1CCN(c2ccccc2)CC1	87.9*	0.1	45.4	-1.6	2.0	0.5
N#CC1=C2SCN(Cc3ccccc3)CN2C(=O)CC1c1cccs1 (stereo not given)	51.1*	0.5	60.2*	2.7	-2.0	0.4
COc1ccc(N2CCCCn3c2nc2c3c(=O)n(C)c(=O)n2C)cc1	32.1	0.7	36.4	14.6	-15.1	0.6
CCN(CC)S(=O)(=O)c1ccc(NC(=O)CSc2cccc[n+]2[O-])cc1	-15.1	1.2	32.4	3.0	-5.1	0.7
CCOC(=O)c1cccc(NC(=O)C2CCCN(S(=O)(=O)c3c(C)n[nH]c3C)C2)c1 (stereo not given)	66.1*	0.3	87.8*	-18.7	21.0	0.1
COc1cccc(N2CCN(C(=O)NC3CCCCC3)CC2)c1	30.0	0.7	56.2*	-19.0	23.2	0.4
Cc1ccc(NC(=O)NNC(=O)Cn2nc(-c3ccccc3)c(-c3ccccc3)c(C#N)c2=O)cc1	23.6	0.8	56.8*	-1.0	1.0	0.4
CCN1CCN(CCNC(=O)CCCCCn2c(=O)[nH]c3cc(C(=O)OC)ccc3c2=O)CC1	17.0	0.8	53.4*	-5.2	7.7	0.5
Cc1ccc2cc(C#N)c(N3CCCC3)nc2c1C	17.1	0.8	11.3	-5.7	10.4	0.9
Nc1cccc2c1C(=O)N(C(=O)c1ccc(Cl)c(S(=O)(=O)N3CCCCCC3)c1)C2=O	3.6	1	11.2	6.1	-3.0	0.9
Cc1c(OCc2nn[nH]n2)ccc2c3c(c(=O)oc12)CCCC3	67.1*	0.3	93.7*	0.5	-1.0	0.1
COCCOC(=O)c1c(C)oc2ccc(NS(=O)(=O)c3ccccc3)cc12	62.7*	0.4	65.1*	-3.3	2.0	0.3
Cc1ccc(C(=O)Nc2cccc(Oc3ccccc3)c2)o1	30.3	0.7	34.7	-78.4	78.7	0.7
Cc1ccc2cc(C#N)c(N3CCCN(C(=O)C4CCCO4)CC3)nc2c1C (stereo not given)	85.1*	0.1	82.2*	.	.	0.2
CCCn1nnnc1SCC(=O)NNC(=O)C1CCCCC1	-2.7	1	5.9	-4.5	7.2	0.9
CSc1nsc(/C=C/Nc2ccc(Cl)cc2)c1C#N	3.3	1	32.5	-9.3	11.9	0.7
O=C(CSc1ccc(-c2ccccc2)nn1)N1CCOCC1	22.8	0.8	-2.9	-7.8	8.0	1
CCCCN(C(=O)CNC(=O)c1ccco1)C(C(=O)NC1CCCC1)c1ccc(OC)cc1 (stereo not given)	39.3	0.6	12.5	-5.3	3.0	0.9
CC(C)C(=O)Nc1ncc2c(n1)CC(c1cccs1)CC2=O (stereo not given)	.	.	.	-22.5	22.5	.
Cc1cc(C(=O)O)c(C)n1-c1ccccc1	21.8	0.8	64.6*	-0.6	-0.2	0.4
O=C(O)CCS(=O)(=O)c1cccc2cccnc12	-6.1	1.1	1.3	4.9	-5.0	1
Cc1cccc2cc(CN(Cc3ccc(F)cc3)C(=O)N3CCOCC3)c(=O)[nH]c12	.	.	.	-0.3	4.0	.
CCC(C)NC(=O)C1CCN(S(=O)(=O)c2cccc3cccnc23)CC1 (stereo not given)	29.0	0.7	-216.9	6.5	-4.7	3.2*
Cc1cc(C(=O)OCn2nnc3ccccc3c2=O)c(C)o1	53.2*	0.5	38.2	.	.	0.6
Cc1nc2[nH]c(=O)c3c(n2n1)NC1=C(C(=O)CC(C)(C)C1)C3c1ccccc1 (stereo not given)	-0.1	1	67.3*	-10.8	11.4	0.3
SMILES	CYP2C19 inh	CYP2C19 activ	CYP2C9 inhib	sEH act	sEH inhibitor	CYP2C9 act
Cc1ccc2cc(CN(Cc3nnnn3Cc3ccco3)CC3CCCO3)c(=O)[nH]c2c1C (stereo not given)	82.2*	0.2	86.2*	.	.	0.1
CCOc1ccc(NC2=NCC(=O)N2CCc2ccccc2)cc1	66.6*	0.3	44.2	13.8	-16.0	0.6
CCOc1ccccc1N(C(=O)CNC(=O)c1ccco1)C(C(=O)NC(C)(C)C)c1ccncc1 (stereo not given)	38.5	0.6	30.5	2.3	-0.8	0.7
N#CCSc1nc2c(c(C3CC=CCC3)c1C#N)CCC2 (stereo not given)	16.7	0.8	4.1	15.0	-17.3	1
COc1ccc(NC(=O)N2CCN(c3cccc(C(F)(F)F)c3)CC2)cc1OC	-4.4	1	-37.0	-0.6	1.8	1.4
CC(C)N(C(=O)c1ccc2nc3c4ccccc4c4ccccc4c3nc2c1)C(C)C	.	.	.	-2.9	2.6	.
Cc1ccc(C(=O)c2cc3c(cc2N)OCCO3)cc1	67.0*	0.3	67.9*	.	.	0.3
O=C(CSc1ccccc1C(=O)NCCCN1CCCC1=O)NCc1ccco1	-11.7	1.1	-8.1	-4.1	7.7	1.1
Cc1ccc(Cn2nnc3c(=O)n(CC(=O)NCc4ccc5c(c4)OCO5)cnc32)cc1	.	.	.	-6.1	9.1	.
Cc1cc(C)nc(Sc2c(C)n[nH]c2C)n1	0.4	1	-57.0	-10.7	11.1	1.6
Cc1ccc(-c2cc(-c3ccccc3Cl)c(C#N)c(N)n2)o1	91.9*	0.1	81.6*	-12.4	13.8	0.2
CCn1cc(C(=O)NCc2ccccn2)c(=O)c2cc(S(=O)(=O)N3CCCCC3)ccc21	9.9	0.9	48.2	-1.8	1.3	0.5
CCCn1c(N)c(C(=O)CSc2nnc(-c3ccco3)n2Cc2ccccc2)c(=O)[nH]c1=O	.	.	.	-7.9	9.3	.
Cc1ccc(C2CC(c3ccccc3Cl)n3nc(N)nc3N2)cc1 (stereo not given)	24.3	0.8	5.7	8.9	-7.1	0.9
CCOC(=O)C1C(=O)NC(C)C1c1ccccc1 (stereo not given)	-21.9	1.2	-8.1	.	.	1.1
COc1cccc(/C=N/NC(=O)CO/N=C(\C)c2cccs2)c1OC	28.3	0.7	5.1	-18.6	20.0	0.9
O=C1CC(c2cccc(Cl)c2)Cc2nc(N3CCOCC3)ncc21 (stereo not given)	71.9*	0.3	59.0*	6.3	-7.4	0.4
Nc1nnnn1CC(=O)OCc1cccc(Br)c1	35.6	0.6	-159.6	.	.	2.6*
C=CCOc1ccc(Cl)cc1C(=O)O	-12.9	1.1	-6.9	6.5	-1.3	1.1
COc1ccc(NC(C)=O)cc1NC(=O)CCn1c(=O)sc2ccccc21	.	.	.	1.6	-1.0	.
CC(=O)Oc1ccc2ccccc2c1C(NC(=O)Cc1ccccc1)c1ccccc1Cl (stereo not given)	63.1*	0.4	48.1	-0.1	2.4	0.5
C=CCN(CC=C)S(=O)(=O)c1ccc2nc(NC(=O)C(C)C)sc2c1	80.8*	0.2	93.4*	-13.1	14.2	0.1
CC(C)(C)C(=O)N1CCc2cc(-c3csc(N)n3)ccc21	19.1	0.8	19.9	-7.8	9.5	0.8
CCc1ccc2[nH]c(=O)c(CN(Cc3ccc(OC)cc3)Cc3nnnn3CCOC)cc2c1	54.6*	0.5	57.0*	.	.	0.4
O=S(=O)(CCSc1nc2ccccc2s1)c1nc2ccccc2s1	24.5	0.8	73.8*	9.1	-7.6	0.3

Assay outcomes deposited in PubChem by several laboratories.
